# Tau fluor cs: counter-screen for tau fibril formation inhibitors; AID 1463; actives 0.93% (n = 280,000); Potency, µM (series often up to 57.7 µM), inactives show top-dose activity change, negative = decrease; tau K18 P301L Alexa594 fluorescence, heparin fibrillization; further: nearly all actives have a fitted effect of over 55% in size
#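 Human K18 P301L tau (15 uM unlabeled plus 0.24 uM Alexa 594-labeled, final) in 100 mM sodium acetate pH 7 was mixed with compound and 20 uM heparin and incubated 6 hr at 37 C.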
# Tau ThT inhib: tau fibrillization inhibition (ThT binding); Potency, µM (series often up to 57.4 µM), without a hit: at the top dose activity, negative = inhibition, hits mostly inhibitors; recombinant tau K18 P301L (four-repeat tau fragment), heparin-induced fibrillization, ThT fluorescence; actives 2.1% (n = 270,000); AID 1460; P10636; further: nearly all actives have a fitted effect of over 55% in size
# Target sequence (P10636 561-689 P618L limits assumed): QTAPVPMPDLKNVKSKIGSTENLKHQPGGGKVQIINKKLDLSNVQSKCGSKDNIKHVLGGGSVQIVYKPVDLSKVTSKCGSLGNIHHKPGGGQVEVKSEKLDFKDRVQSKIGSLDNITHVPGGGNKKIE
#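 K18 P301L tau (15 uM + 0.24 uM Alexa 594-tagged), heparin 20 uM, NaOAc pH 7, 6 h 37 C; ThT 30 uM, 1 h RT, ex 450/em 510 nm.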
# TexasRed fluor: counter-screen for TRb-SRC2 inhibitors: fluorescence interference. actives 0.29% (n = 280,000). TRb/SRC2 Texas Red total fluorescence interference. Potency, µM (doses to about 106 µM), for inactives: top-dose fluorescence change, negative = quenching; active means well fitted curve in either direction with a large enough effect; inconclusive means small, poorly fitted or top-dose-only effect
#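 Human TRβ ligand-binding domain (0.6 uM) and Texas Red SRC2 peptide (20 nM) in Tris buffer with 1 uM T3 and 5% DMSO were incubated with pinned compound for 5 hr at ambient temperature. Total fluorescence was computed as S + 2P (555/632 nm).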
# Tau fibril FP: blocks human tau fibril formation measured by polarization | actives 0.39% (n = 280,000) | P10636 | K18 P301L tau heparin fibrillization, Alexa594 FP, 6 h | Potency, µM (series often up to 57.7 µM), for the others: at the highest dose activity, negative = inhibition, most hits filed as inhibitors; further: nearly all actives have a fitted effect of over 55% in size
#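 Recombinant K18 P301L […], labeled with Alexa 594 at 0.24 uM over 15 uM unlabeled; heparin inducer 20 uM final; 37 C, 6 hr; FP endpoint.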
# TRb-SRC2 inh: inhibitors of human thyroid hormone receptor beta-SRC2 interaction | P10828 | TRbeta-SRC2 peptide binding, fluorescence polarization; receptor liganded with 1 µM T3 | Potency, µM (top dose mostly 106 µM), without a hit: top-dose activity change, negative = inhibition, usual class: inhibitors | actives 0.065% (n = 280,000);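 further: plate controls were bound peptide for no effect and peptide without receptor for full effect; nearly all actives have a fitted effect of over 50% in size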
# Target sequence (P10828 whole entry, looked up): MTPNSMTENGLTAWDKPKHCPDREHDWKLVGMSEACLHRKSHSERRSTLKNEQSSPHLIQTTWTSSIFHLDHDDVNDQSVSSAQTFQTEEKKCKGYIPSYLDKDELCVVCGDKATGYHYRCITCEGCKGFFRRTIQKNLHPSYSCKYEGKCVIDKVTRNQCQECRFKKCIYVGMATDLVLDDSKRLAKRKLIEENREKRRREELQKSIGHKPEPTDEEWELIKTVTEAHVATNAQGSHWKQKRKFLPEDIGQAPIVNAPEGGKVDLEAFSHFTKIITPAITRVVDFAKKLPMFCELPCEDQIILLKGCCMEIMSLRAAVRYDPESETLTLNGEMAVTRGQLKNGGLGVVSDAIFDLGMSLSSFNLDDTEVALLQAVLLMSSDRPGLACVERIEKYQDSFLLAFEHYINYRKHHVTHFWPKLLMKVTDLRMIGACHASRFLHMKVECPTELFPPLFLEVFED
#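 Compounds were added to 0.6 uM TRb ligand-binding domain and 20 nM Texas Red-labeled SRC2 peptide in Tris buffer containing 1 uM T3, incubated 5 hr at ambient temperature, then read by fluorescence polarization.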
# * hit, by the source's call; ? = inconclusive; [ ] = remark or other dose. Compounds with a hit are over-represented: about 3% of the library has one in this group of screens. Unless noted, the call rests on the fitted dose curve; in most records, active means well fitted curve in the direction sought with a large enough effect; inconclusive means small, poorly fitted or top-dose-only effect, or another doubt; inactive means no such curve, though single readings can be large; an effect the other way counts as inactive or inconclusive. Unless noted, on the % scale 0 is the no-effect control and ±100 the full control effect; potency means the concentration at half of the fitted maximal effect.
SMILES,Tau fluor cs,Tau ThT inhib,TexasRed fluor,Tau fibril FP,TRb-SRC2 inh
CN(C(=O)C1=CC(c2ccc3c(c2)OCO3)=NS(=O)(=O)N1C)c1ccccc1,-27.8%,0.2%,-0.5%,-17.0%,-8.0%
C=C(C)C(O)/C=C/c1ccc(C(F)(F)F)cc1 (stereo unspecified),-15.6%,-10.8%,0.7%,-2.3%,9.9%
COc1ccc2c(c1)CCc1cc(C(=O)N3CCN(c4ccc(N5CCOCC5)nn4)CC3)sc1-2,-23.7%,8.91µM*,-4.1%,?,-5.2%
CC1(C)N([O-])c2cc([N+](=O)[O-])ccc2[N+]1=O,?,2µM*,-4.5%,8.91µM*,-2.2%
CCN(CC)c1nc(N)c2c(N)n(-c3ccccc3C)c(=S)c(C#N)c2c1C#N,-7.4%,3.7%,-0.1%,-5.0%,14.6%
Cc1cccc(Nc2nc(N)c([N+](=O)[O-])c(NCCO)n2)c1,3.8%,?,-3.3%,14.8%,-0.8%
CCN(CC)CC(=O)Nc1ccc2c(c1)N(C(=O)CN(CC)CC)c1ccccc1CC2,-6.2%,-16.1%,-4.9%,1.7%,1.9%
CCOC(=O)c1cccc(Nc2cc(-c3ccccc3)ncn2)c1,?,?,0.316µM*[quencher],?,-17.8%
CCOC(=O)c1c(C)[nH]c(CCC(=O)NCCCN2CCN(c3ccccc3F)CC2)c1C,1.7%,-6.0%,-0.5%,8.7%,-10.1%
COc1cc(OC)nc(-n2ncc(Br)c(Br)c2=O)n1,-13.4%,10µM*,-0.1%,?,5.4%
O=C(CS)Nc1ccc2ccccc2c1,?,25.1µM*,-1.1%,?,10.1%
CC(=O)C1=C(O)C(=O)N(CCC(=O)O)C1c1ccccc1[N+](=O)[O-] (stereo unspecified),-2.3%,-0.8%,0.4%,4.0%,-1.2%
O=[N+]([O-])c1ccc(NC(=S)NCCc2ccccc2)cc1,12.6µM*[quencher],?,-0.6%,?,-2.5%
COc1ccccc1N1C(=O)CC(Nc2ccc(N3CCOCC3)cc2)C1=O (stereo unspecified),-20.0%,28.2µM*,10.7%,-7.2%,-14.4%
Cc1nc(-c2cccc(NC(=O)c3cccs3)c2)cs1,-18.5%,?,2.5%,-3.2%,-12.6%
O=C(Cn1c(=O)n(Cc2ccco2)c(=O)c2ccc(C(=O)NC3CCCC3)cc21)Nc1ccc(F)cc1,?,?,-1.7%,15.8µM*,-7.8%
Cc1ccc(C)c(-c2[nH]c3c(c2-c2c(-n4cccc4)n(C)c(=O)[nH]c2=O)c(=O)[nH]c(=O)n3C)c1,5.5%,5.3%,?,6.9%,1.5%
N#Cc1sc2nc(N3CCCCC3)c3c(c2c1N)CCCC3,15.8µM*[quencher],?,0.7%,10.3%,6.3%
Fc1ccc(-c2cc(-c3cccs3)cc(-c3ccccc3)n2)cc1,-26.1%,-12.0%,1.0%,?,0.1%
CC(CN(C)C)C(C)(O)Cc1ccc(Cl)cc1 (stereo unspecified),-28.7%,-19.1%,-0.8%,?,-3.7%
Cc1ccc2[nH]c3c(=O)n(CC(=O)N4CCN(c5ccccc5F)CC4)ncc3c2c1,-4.8%,-1.5%,1.6%,-4.4%,3.8%
COc1ccccc1C1Nc2cccc3cccc(c23)N1,?,22.4µM*,-7.8%,-11.8%,-5.7%
O=S(=O)(Nc1cccc(F)c1)c1ccc2[nH]c3c(c2c1)CCCCC3,8.91µM*[quencher],?,-5.2%,?,-2.8%
CCOc1ccc(C2Nc3cccc4cccc(c34)N2)cc1OC,?,3.55µM*,-8.6%,?,-9.7%
CCn1c(C)nc2cc(C(=O)N=Nc3c(O)[nH]c4c(C)cc(C)cc34)ccc21,-26.5%,7.08µM*,2.5%,-11.9%,-5.6%
SMILES,Tau fluor cs,Tau ThT inhib,TexasRed fluor,Tau fibril FP,TRb-SRC2 inh
COc1ccccc1/C=C/c1nc(C#N)c(NCCc2ccccc2)o1,3.55µM*[quencher],?,-4.5%,?,-5.6%
Cc1cc(NC(=O)c2sc(Nc3cccc(C(F)(F)F)c3)nc2N)no1,17.8µM*[quencher],11.2µM*,-5.3%,?,0.8%
O=C(O)c1cc(NC(=O)c2ccc(Cl)c([N+](=O)[O-])c2)cc(C(=O)O)c1,-0.7%,-2.5%,-4.5%,1.7%,5.6%
O=C1NC2(O)C(=O)c3ccccc3C2(O)N1 (stereo unspecified),1.9%,0.5%,-2.3%,5.6%,3.3%
C=CC(C1=CC(=O)C(OC)=CC1=O)c1ccc(OC)cc1 (stereo unspecified),?,15.8µM*,0.0%,?,3.8%
O=C(CSC1=NCCS1)NC(c1ccccc1)c1ccccc1,-10.1%,15.8µM*,0.5%,?,-1.1%
NS(=O)(=O)c1ccc(O)c(NC(=O)c2ccc([N+](=O)[O-])o2)c1,-17.8%,25.1µM*,0.4%,17.8µM*,-7.9%
C=CCOC(=O)C(C(C)=O)C(NC(=O)OC)c1cccc(C)c1 (stereo unspecified),-15.0%[11.6 µM],-15.9%[11.5 µM],1.6%[11.2 µM],-5.9%[11.6 µM],6.6%[11.2 µM]
COc1cc(CNc2ccc(N3CCN(C(C)=O)CC3)cc2)ccc1OCc1ccc(F)cc1,-24.0%,?,1.3%,-2.9%,-5.6%
Cc1nnc(N/N=C/c2cccc(OCc3ccc(Cl)c(Cl)c3)c2)n1N,25.1µM*[quencher],12.6µM*,0.1%,-12.9%,7.3%
C=CCn1c(O)c(N=NC(=O)CNC(=O)/C=C/c2ccc(OC)cc2)c2ccccc21,-23.6%,12.6µM*,-2.3%,-14.2%,-1.2%
Cc1[nH]n(-c2ccc(Br)cc2)c(=O)c1C=Nc1ccc(S(=O)(=O)Nc2nccs2)cc1,?,15.8µM*,2.8%,-13.0%,9.5%
CCC(=O)N1c2ccccc2CC1C(=O)NCc1ccccc1C (stereo unspecified),0.4%,1.4%,-1.7%,6.0%,0.4%
COc1ccc2c(c1)CCc1c(C(=O)Nc3c(C)nn(Cc4c(Cl)cccc4Cl)c3C)noc1-2,?,?,0.0794µM*[quencher],-11.4%,-8.2%
COc1ccc(N2CCN(C(=O)c3ccc4c(c3)N(Cc3ccc(F)cc3)C(=O)c3ccccc3S4=O)CC2)cc1 (stereo unspecified),-21.8%,-6.5%,2.2%,5.7%,-7.4%
Cc1nn2c(=O)cc(COC(=O)Cc3ccccc3)nc2s1,10.2%,4.3%,-2.7%,-0.9%,-1.6%
C[C@H](O/N=C1/[C@H]2O[C@@H]2[C@@H](O)[C@H]2[C@H]1CCn1c(=O)n(-c3ccccc3)c(=O)n12)c1cn([C@H](CO)Cc2ccccc2)nn1,-7.3%[11.6 µM],-6.1%[11.5 µM],-6.7%[11.2 µM],-1.4%[11.6 µM],-0.9%[11.2 µM]
Cc1cccc2sc(NNC(=O)c3cc(=O)c4ccccc4o3)nc12,?,6.31µM*,-5.3%,-8.3%,1.4%
COc1ccc(C(=O)/C=C/c2ccc(OC)c(O)c2)c(F)c1,-1.9%,1.2%,-7.2%,-3.7%,1.5%
O=C(O)c1ccc2nc(-c3ccco3)c(-c3ccco3)nc2c1,?,7.94µM*,?,10µM*,-10.3%
